Source: PubChem
The entries come from a sample that favours hits as a whole.
Tgondii IFNg: T. gondii growth inhibition under IFN-gamma; actives 3.8% (n = 69,000); activity change, negative = inhibition, % (no concentration beside the values); Toxoplasma gondii growth in IFN-gamma-treated host cells; hits give low values; in the data active = activity change below about -70%, passing the limit was not always enough;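 also: host cells are HeLa cells infected with Toxoplasma gondii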
* = called active by the depositor; i = inactive; ! = not confirmed by another sample.

SMILES	Tgondii IFNg
COC(=O)C[C@](O)(CCCC(C)(C)O)C(=O)O[C@@H]1C(OC)=C[C@]23CCCN2CCc2cc4c(cc2[C@H]13)OCO4	-82*
N#Cc1c(N)nc(Sc2ccc(Cl)cc2)c(C#N)c1-c1ccccc1	-92*
O=C(CCc1ccc2[nH]ccc2c1)NCc1ccccn1	-17
CCCc1ccc(S(=O)(=O)Nc2ccc(-c3nc(-c4ccc(C)cc4C)co3)cc2)cc1	-50
Cc1cc(C)n(Cc2nc(-c3ccc(NC(=O)COc4ccccc4)cc3)oc2C)n1	-2
Cc1ccc(NC(=O)OC2CCCCC2)cc1NC(=O)OC1CCCC1	-105*
CCOC(=O)c1ccc(NC(=O)NCC(c2cccnc2)c2cn(CC)c3ccccc23)cc1 (stereo not drawn)	-102*
CCCn1ncc(C(=O)NCc2ccc(-c3noc(C)n3)cc2)c1C	-14
Cc1nccn1-c1ccccc1CNC1CCC2(CCNCC2)CC1	3
COCCn1c(C(=O)NCc2cccs2)cc2c1c1ccccc1n2C	-31
CCc1ccc(CN2Cc3ccccc3C3(CCN(CC(=O)N(C)C)CC3)C2)o1	7
CC(Cn1cccn1)c1nc(CC2CCN(C)CC2)no1 (stereo not drawn)	1
CN1CCN(c2ncnc3c2CCN(c2ncc(F)cn2)CC3)CC1	-6
Cc1nc(C)c(C(=O)N2C[C@@H](c3ccccc3)[C@H](c3cc(C(F)F)n[nH]3)C2)o1	-80*
NC(=O)c1cc2c(s1)-c1cc(Cl)ccc1SC2	-79*
CN(C)CC1(O)CCCN(C(=O)c2cnc3ccccn3c2=O)CC1 (stereo not drawn)	2
C[C@]12CC[C@@H]3c4ccc(O)cc4C[C@@H](CCCCCCCCCS(=O)CCCC(F)(F)C(F)(F)F)[C@H]3[C@@H]1CC[C@@H]2O (stereo partly drawn)	-78*
Cc1ccc(S(=O)(=O)NCc2nc(-c3cccc(Cl)c3)oc2C)cc1C	-24
Cc1ccc(CN(Cc2ccc3c(c2)OCO3)Cc2cnc(C)[nH]2)cc1	-28
CCc1cnc(N2CCC3(CC(Oc4ncccn4)CO3)C2)nc1 (stereo not drawn)	12
Cc1oc(-c2ccccc2Cl)cc1C(=O)N1CCCCC1CO (stereo not drawn)	-45
CC(C)[C@@H]1CCc2cnnn2COC[C@@H](Cc2ccccc2)NC1=O	-23
Cc1oc(-c2ccc(NC(=O)c3cccc(Br)c3)cc2)nc1Cn1cccn1	-41
CC1(C)Cc2ccccc2CN1C(=O)c1cn(CC2CCCNC2)nn1 (stereo not drawn)	2
Cc1ccc(S(=O)(=O)Nc2ccc(-c3nc(-c4ccc(C)c(C)c4)co3)cc2)cc1	3
SMILES	Tgondii IFNg
c1csc(-c2cnc(N3CCCC3)nc2-c2nccs2)c1	-8
COC(=O)c1c(NCc2ccc(F)cc2)c2ccccc2[nH]c1=O	-14
COc1ccc(-c2nc3c(s2)CN(S(=O)(=O)c2ccc(F)cc2F)CC3)cc1	-95*
Cc1ccc(-n2cc(CNCCN3CCNC3=O)c(-c3cccc(C)c3)n2)cc1	-14
COCCN1C(=O)CCc2cc(NC(=O)C3CCC3)ccc21	31
Cc1ccc(C(=O)N2CCC3(CCC(COCC4CC4)N3C)CC2)cc1 (stereo not drawn)	-3
CCOc1cc(C(=O)N2CCc3c([nH]c4ccccc34)C2c2cccnc2)cc(OCC)c1OCC (stereo not drawn)	-67
CCOC(=O)c1nc(NCc2ccc3c(c2)OCO3)c2ccccc2n1	9
CN(CCC1CCCCO1)C(=O)c1ccc2c(c1)OCCO2 (stereo not drawn)	32
CC(C)N(CCC#N)C(=O)Nc1ccc2c(c1)CCO2	-32
CCN1C[C@@H]2CN(C(=O)c3ccnn3C)C[C@H]2C1=O	45
COc1ccc(C[C@@H]2CCn3cc(nn3)COCCCNC2=O)cc1	25
Cn1c(-c2ccccc2)cnc1NC(=O)c1cccn(CC(=O)N2CCCC2)c1=O	19
Cc1cc2cc(NC(=O)c3nc4ccccc4n(C)c3=O)cc(Cl)c2o1	28
CC(C)(C)c1ccc(CSC2=Nc3ccccc3C3=NC(CC(=O)NCc4ccco4)C(=O)N23)cc1 (stereo not drawn)	-34
Cc1ccc(-c2nc(C)c(CCNC(=O)c3ccccc3)s2)cc1	i
O=C1NCCO[C@@H]2CN(C(=O)c3cccs3)CC[C@H]12	3
Cc1nc(CC(=O)N2CCC(c3ccc(C(=O)N(C)C)cn3)CC2)cs1	2
CCn1cc(-c2cc(C(=O)Nc3nc(-c4cc(C)c(OC)cc4C)cs3)no2)cn1	-42
Cc1ccc2nc(Cc3ccc(NC(=O)CCc4nc5ccccc5[nH]4)cc3)[nH]c2c1	223
O=C(Nc1ccc(F)c(Cl)c1)c1c(O)c2cccnc2n(-c2ccc(F)cc2)c1=O	84
CCn1c(C2CCN(Cc3cccc(OCC(N)=O)c3)CC2)nn(C)c1=O	3
COc1ccc(NC(=O)c2c(O)c3cccnc3n(-c3ccccc3)c2=O)cc1F	111
CC(NC(=O)Cc1ccccn1)c1cnn(-c2ccccc2F)c1 (stereo not drawn)	6
CCCn1c(=O)c(-c2nc(-c3ccccc3C)no2)c(O)c2ccccc21	-38
SMILES	Tgondii IFNg
O=C(Nc1ccc2ccccc2n1)c1ccc(Cl)cc1	305
Cc1ccc(-c2cn[nH]c2C2CCCN(C(=O)c3c[nH]c(=O)cn3)C2)cc1 (stereo not drawn)	-20
O=C(NC1CCCCCC1)C1CC(=O)N(CCc2c[nH]c3ccc(Cl)cc23)C1 (stereo not drawn)	48
C=CCN1Cc2ccccc2C2(CCN(C(=O)c3ccno3)CC2)C1	-5
Cc1ccccc1NC(=O)Cn1nc(-c2ccc(Cl)cc2)c2ccccc2c1=O	-3
CCOc1ccc(NC(=O)Cn2c(C)cc(C)nc2=O)cc1	19
C[C@@H]1CCCCO[C@@H](CN(C)S(=O)(=O)c2ccc(Cl)cc2)[C@@H](C)CN([C@H](C)CO)C(=O)c2cc(NC(=O)Nc3ccc(C(F)(F)F)cc3)ccc2O1	44
Cc1ccc(S(=O)(=O)N(C)C[C@H]2OCCCC[C@H](C)Oc3ccc(NC(=O)c4ccncc4)cc3C(=O)N([C@@H](C)CO)C[C@@H]2C)cc1	-98*
CN1CCC(Cc2noc(-c3nn(C)c4c3CCCC4)n2)CC1	-3
O=C(C1CCCCC1)N1CCc2c([nH]c3ccccc23)C1c1ccc(F)cc1 (stereo not drawn)	-75*
O=C(c1c(F)cccc1F)N1CCN(S(=O)(=O)c2cc3c4c(c2)CCC(=O)N4CCC3)CC1	-30
C[C@@H]1CN([C@H](C)CO)C(=O)CCCn2nncc2CO[C@H]1CN(C)C(=O)c1ccc(N2CCN(C)CC2)cc1	-26
O=C(O)c1ccc2cc(-c3ccc(O)c(C45CC6CC(CC(C6)C4)C5)c3)ccc2c1	-74*
COc1ccc(C[C@H](N)C(=O)N[C@@H]2[C@@H](CO)OC(n3cnc4c(N(C)C)ncnc43)[C@@H]2O)cc1 (stereo partly drawn)	-80*!
COc1ccc(CC(=O)N2CCC3(CC2)CC(OCC(C)C)C3)cc1	6
Cc1ccc(CNC(=O)c2ccc(-c3nc(CN4CCc5ccccc54)c(C)o3)cc2)o1	143
CCn1c(-c2cc(NC(=O)c3cncc(Br)c3)n[nH]2)cc2ccccc21	-103*
Cn1nc(-c2ccccn2)c2c1NC(=O)CC2c1nc2c(s1)CCCC2 (stereo not drawn)	-21
COc1ccccc1NC(=O)C1C2C=CC(C2)C1C(=O)O (stereo not drawn)	11
O=C(Cn1ncc2c(N3CCCC3)ncnc21)Nc1ccc(F)cc1F	55
CN(C)C(=O)CN1CCn2cc(Cn3cccn3)nc2C1	-3
COc1ccc(OC)c(NC(=O)c2nc(Nc3ccc(C)cc3)c3ccccc3n2)c1	-45
CCOC(=O)N1CCC(NC(=O)c2oc3ccc4c(c3c2C)C(O)CC2(CCCCC2)O4)CC1 (stereo not drawn)	-95*
C[C@H](CO)N1C[C@H](C)[C@H](CN(C)S(=O)(=O)c2ccc([N+](=O)[O-])cc2)OCc2ccccc2-c2c(n(C)c3ccccc23)C1=O	-72*
COc1cccc(C(=O)Nc2ccc(-c3nc(Cn4nc(C)cc4C)c(C)o3)cc2)c1	-62
c1coc(Cn2ccnc2-c2ccc(-c3ccn[nH]3)o2)c1	4
COc1ccc(Nc2cc(C)nc3ccc(C)cc23)cc1	-97*
Cc1ccc2[nH]nc(C(=O)N3CCCC(N)CC3)c2c1 (stereo not drawn)	-40
